Bioassay records as filed in PubChem.
Hits are enriched below; roughly 3.6% of the tested compounds scored in any of these assays.
Pf apPOL block = Pf-apPOL inhibitors, biochemical, fluorescence; Plasmodium falciparum apicoplast DNA polymerase (apPOL); Recombinant Pf-apPOL, molecular beacon fluorescence, 1.5 h; inhibition, % at 10 µM; actives 0.25% (n = 210,000)
mHTT CaM bind = mutant huntingtin-calmodulin interaction inhibitors – biochemical, AlphaScreen, primary screen. P42858. AlphaScreen His-mHTT/GST-CaM binding, luminescence. inhibition, % at 15 µM. actives 3.6% (n = 190,000). AID 1671202, 2021
Numbers stand for hits; . = inactive; / = no result shown. No stated cut-off is given here; in the data, active means inhibition above about 50%; inactive means the rest.

SMILES	Pf apPOL block	mHTT CaM bind
COCCCNC(=O)C1(C)CCC(=O)N1CCc1ccccc1 (configuration not stated)	.	.
O=C1CC[C@@H](OCc2ccccc2)CCN1CC[C@H](Sc1ccccc1)c1ccccc1	.	59
Cc1cc2n(n1)CCC(=O)N2CCCC(=O)NCCN(C)C1CCCCC1	.	.
O=C(c1ccccc1)N1CCC2(CC1)NC(=O)N(Cc1ccccc1Cl)C2=O	.	.
COc1ccc(OC)c(S(=O)(=O)NCCC2CCN(C(=O)c3ccc(C)cc3)CC2)c1	.	63
COc1ccc(Nc2nc(-c3cccc([N+](=O)[O-])c3)cs2)cc1	.	84
O=C(c1ccn2c(-c3ccccc3)nnc2c1)N1CCN(c2ccccc2)CC1	.	.
Clc1ccc(NCn2nnc3ccccc32)nc1	.	.
Cc1nc2nc(SCC(=O)NCC3CCCO3)nn2c(C)c1Cc1c(F)cccc1Cl (configuration not stated)	.	70.0
Cc1cccc(Nc2nc(C)c(C(=O)N3CCN(c4ccccc4)CC3)s2)n1	.	.
COc1ccc(CNc2ccc3c(c2)OCO3)cc1Br	.	96
Cc1ccc(Cl)cc1N1CCN(CCNC(=O)C2(n3cccc3)CCCCC2)CC1	.	56.2
COc1ccc(NC(=O)C2CCCN(c3cn[nH]c(=O)c3)C2)cc1OC (configuration not stated)	.	.
CC(=O)c1cccc(NC(=O)c2cc3c(n2C)CCN(Cc2cccc(F)c2)C3)c1	.	60
COc1ccc(C)cc1NC(=O)C1CCCN(c2cnn(C)c(=O)c2)C1 (configuration not stated)	.	53.3
Cc1nc(C(=O)NCc2ccc(F)cc2)c(C)n1C1CCN(S(C)(=O)=O)CC1	.	.
O=C(NCC(=O)N1CCCc2ccccc21)c1ccc(Cl)cc1	.	.
Cc1cc(OCc2nc(C(=O)N3CCOCC3)cs2)ccc1Cl	.	.
O=C(O)CN1CCN(c2ccc(Cl)cc2)CC1	.	.
COc1ccccc1C1N(c2ccc(Cl)c(Cl)c2)C(=O)N2CCCN12 (configuration not stated)	.	100
O=C(CSc1nnc(-c2cccs2)o1)Nc1nc(-c2ccccc2)cs1	.	.
CCN1CCN(CCCNC(=O)CC2CCN(C(=O)c3ccc(C)cc3)CC2)CC1	.	.
O=C(CSc1cn(Cc2ccc(F)cc2)c2ccccc12)N1CCCCC1	.	.
CC(=O)N1CCN(C(=O)C2CCN(c3cnn(Cc4ccccc4)c(=O)c3)CC2)CC1	.	.
Cc1ccccc1N1C=C(C#N)S(=O)(=O)c2ccccc21	.	.
SMILES	Pf apPOL block	mHTT CaM bind
Cc1ccc([N+](=O)[O-])cc1NC(=O)CCCc1ccccc1	.	.
N#Cc1cc2c(N)c(C(=O)c3ccc(Cl)cc3)sc2nc1N	.	.
Cn1c(C(C#N)=C(O)c2ccc(Cl)s2)nc2ccccc21	.	.
O=C(Cc1ccccc1)Nc1cccc(NC(=O)c2cccc(Cl)c2)c1	.	.
CC(C)(C)SCCNC(=O)c1ccc(N(Cc2ccccc2Cl)S(C)(=O)=O)cc1	.	.
O=C(c1ccco1)N1CCCC(c2ccnc(-c3ccccc3)n2)C1 (configuration not stated)	.	61.1
Cc1ccc(-c2csc(Nc3ccc(C(=O)O)cc3)n2)cc1C	.	.
O=C1NC(=O)/C(=C/c2ccc(Cl)cc2Cl)S1	.	.
CN1C(=O)C2CCCCN2c2ccc(C(=O)N3CCN(c4cccc(Cl)c4)CC3)cc21 (configuration not stated)	.	99
CC1CCN(C(=O)CSc2cn(Cc3ccc(Cl)cc3)c3ccccc23)CC1	.	91.0
O=[N+]([O-])c1ccccc1NN=C1CCCC1	/	57.7
CN=C1S/C(=C/c2ccc(C)o2)C(=O)N1C	/	.
CC1OC12C(=O)OC1CCN(C)CC=C(COC(=O)C(C)(O)C2C)C1=O (configuration not stated)	.	/
Clc1ccc(Nc2nc(-c3cccnc3)cs2)cc1	.	.
CCCOc1ccc(C(=O)Nc2nnc(C3CC(=O)N(c4ccc(OCC)cc4)C3)o2)cc1 (configuration not stated)	.	.
COc1cccc(NC(=O)CN(C)S(=O)(=O)c2ccc3[nH]c4c(c3c2)CCCC4)c1	.	.
O=C(CN1C(=O)C(c2ccccc2)=NC12CCCCC2)Nc1ccccc1	.	.
COc1ccc(C(=O)N2CCC(n3c(-c4ccco4)nc4cccnc43)C2)cc1OC (configuration not stated)	.	.
COc1ccc(NS(=O)(=O)C=Cc2ccccc2)cc1N1CCCC1=O	.	.
Cc1noc(CNC(=O)C2CCN(C(=O)c3cc(-c4ccccc4)n[nH]3)CC2)n1	.	.
O=C(CN1CCC(c2nnc(-c3ccc(F)cc3)o2)CC1)NCc1ccc2c(c1)OCO2	.	.
O=C(Nc1c2c(nn1-c1ccc([N+](=O)[O-])cc1)CS(=O)(=O)C2)c1ccc2c(c1)OCO2	.	.
O=C(c1cc2ccccc2oc1=O)N1CCSC1c1ccc(Br)cc1 (configuration not stated)	.	.
Cc1ccc(NC2=CC(c3ccccc3)N(c3ccc(C)cc3)C2=O)cc1 (configuration not stated)	.	.
COc1ccc(-c2cc(N3CCCC3)ncn2)cc1	.	.
SMILES	Pf apPOL block	mHTT CaM bind
CCN(CC)c1ccc(C=Nc2ccccc2)c(O)c1	.	.
COc1ccc(C2CC(=O)Nc3n[nH]c(-c4ccccc4)c32)cc1 (configuration not stated)	.	.
COc1cc(CN2CCc3nc(Nc4ccccc4F)ncc3C2)ccc1OC(C)C	.	.
COc1cccc(/C=C2/C(=O)N(c3ccccc3)N=C2C)c1O	.	73.0
O=[N+]([O-])c1cccc(-c2ccc(CN3CCN(c4ccccc4)CC3)o2)c1	.	56
Cc1cc(C)cc(OCCCOc2ccc(/C=C3/C(=N)N4C=CSC4=NC3=O)cc2)c1	.	.
COc1ccc(NCc2ccc(C)cc2C)cc1OC	.	83
COc1ccc(-n2cnc3cc(C(=O)NCC(OC)OC)ccc32)cc1	.	.
CCOCCCNC(=O)C1CCCN(c2cc(=O)n(C)c(=O)n2C)C1 (configuration not stated)	.	.
CCCCOc1ccc(/C=c2\sc3nc(-c4cccnc4)nn3c2=O)cc1	.	.
Cc1onc(-c2ccccc2)c1C(=O)C=CN(C)C	.	/
O=C(CN1CCN(C2c3ccccc3-c3ccccc32)CC1)Nc1ccc(F)c(F)c1	.	74
Cc1cc(C2C(C#N)=C(N)N(c3cccc(C(F)(F)F)c3)C3=C2C(=O)CCC3)c(C)s1 (configuration not stated)	.	61
CCCN1COc2ccc3c(=O)c(-c4ccccc4)coc3c2C1	.	.
COc1ccc(C)cc1NS(=O)(=O)c1ccc2[nH]c3c(c2c1)CCCC3	.	81
CC(=O)N(C)c1ccc(OCC(O)Cn2c3ccccc3c3ccccc32)cc1 (configuration not stated)	.	73
Cc1ccccc1OCC(=O)Nc1ccc(-c2nc3ncccc3o2)cc1	.	.
CC1(C)CC(=O)C2=C(C1)N(c1cccc(C(F)(F)F)c1)C(N)=C(C#N)C2c1ccsc1 (configuration not stated)	.	.
